Screening data (PubChem BioAssay)
sEH inhibitor: inhibitors of human soluble epoxide hydrolase; 0.34% of 91,000 active; recombinant human sEH enzymatic activity assay; inhibition, % at 2 µM; AID 707; P34913; in the data active = inhibition above about 80%
Target sequence (P34913 whole entry, looked up): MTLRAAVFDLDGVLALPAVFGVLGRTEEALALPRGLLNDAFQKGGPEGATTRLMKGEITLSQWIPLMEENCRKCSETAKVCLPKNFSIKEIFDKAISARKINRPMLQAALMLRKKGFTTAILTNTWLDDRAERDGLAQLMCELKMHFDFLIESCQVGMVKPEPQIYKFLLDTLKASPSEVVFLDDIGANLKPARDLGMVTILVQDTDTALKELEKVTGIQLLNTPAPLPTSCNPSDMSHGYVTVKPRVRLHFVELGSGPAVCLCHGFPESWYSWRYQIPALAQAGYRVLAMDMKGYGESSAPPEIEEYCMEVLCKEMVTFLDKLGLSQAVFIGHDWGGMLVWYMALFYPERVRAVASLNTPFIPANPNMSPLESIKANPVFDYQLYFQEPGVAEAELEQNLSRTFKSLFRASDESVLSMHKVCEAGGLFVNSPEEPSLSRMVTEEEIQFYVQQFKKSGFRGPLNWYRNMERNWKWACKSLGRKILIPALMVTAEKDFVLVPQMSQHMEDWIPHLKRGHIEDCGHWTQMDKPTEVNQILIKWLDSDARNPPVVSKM
CYP2C19 inhib: inhibitors of human CYP2C19 | P33261 | CYP2C19 Supersomes, luciferin-H EGE luminescence, 30 min | inhibition, % at 5 µM | 21% of 96,000 active | AID 778;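 active = CYP2C19 inhibition above a set limit at 5 µM in the primary screen, cut at about 50% in these data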;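 note: plate controls were negative control wells for no effect and 2.5 mM tranylcypromine positive control for full effect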
sEH activator: increases human soluble epoxide hydrolase activity | activation, % at 2 µM | AID 717 | purified human sEH enzymatic activity, activator screen | P34913 | 0.04% of 91,000 active; in the data active = activation above about 37%
CYP2C9 inh: inhibitors of human CYP2C9; P11712; CYP2C9 Supersomes, luciferin-H conversion, luminescence; inhibition, % at 5 µM; 20% of 96,000 active; AID 777;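 active = blocking of liver enzyme CYP2C9 beyond about 50% at 5 µM, limit read from the data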
CYP2C19 act: activators of human cytochrome P450 2C19. P33261. recombinant CYP2C19, luciferin-H EGE luminescence; hits give high values; 0 = fully inhibited enzyme, 1 = untreated enzyme. AID 1025. activation factor at 5 µM. 96,000 tested, under 10 active;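 active = activation factor of at least 2 at 5 µM in the primary screen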;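 note: 0 = wells with 2.5 mM tranylcypromine and 1 = vehicle-only wells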
CYP2C9 activ: CYP2C9 (human) activation; P11712; recombinant CYP2C9, luciferin-H conversion, luminescence; hits give high values; factor 1 = untreated enzyme, 0 = blocked; activation factor at 5 µM; 1.4% of 96,000 active; AID 1024;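 active = activation factor of 2 or more for CYP2C9 at a 5 µM dose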;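 note: 0 = sulfaphenazole-blocked wells and 1 = vehicle-only wells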
Active calls of the source: *; · = no result given. Hits are enriched below; roughly 27% of the tested compounds scored in any of these assays.

SMILES | sEH inhibitor | CYP2C19 inhib | sEH activator | CYP2C9 inh | CYP2C19 act | CYP2C9 activ
Cc1nn(Cc2ccccc2Cl)c(C)c1NC(=O)c1nc2ncccn2n1 | 10 | · | -8 | · | · | ·
CN1C(=O)/C(=C2/C=Cc3ccccc3N2CCCS(=O)(=O)O)SC1=S | -4 | 23 | 3 | 53* | 0.8 | 0.5
CCc1nnc(SCC(=O)Nc2ccc(C(C)=O)cc2)nc1CC | · | 74* | · | 40 | 0.3 | 0.6
CCCc1nc(NCC2CCCO2)c2nnn(Cc3ccccc3)c2n1 (stereo not drawn) | 5 | · | -1 | · | · | ·
Cc1cccc(-c2csc(N)c2C(=O)OC(C)C)c1 | -7 | · | 7 | · | · | ·
COc1ccc(CCNc2nncc(=O)[nH]2)cc1OC | -10 | 20 | 11 | 18 | 0.8 | 0.8
Cc1noc(C)c1COC(=O)c1cc2c3ccccc3n(C)c2s1 | -1 | 57* | 1 | 81* | 0.4 | 0.2
N#Cc1c2c(c(N3CCN(c4ccccn4)CC3)n3c1nc1ccccc13)CCC2 | 7 | 59* | -3 | 54* | 0.4 | 0.5
O=C(O)CN(c1ccc(F)cc1)S(=O)(=O)c1ccc2c(c1)OCCO2 | 10 | 10 | -10 | 24 | 0.9 | 0.8
Cn1c(CCNC(=O)c2cccs2)nnc1SCC(=O)N1CCN(c2ccccc2)CC1 | -3 | 11 | 2 | 4 | 0.9 | 1
COc1cc(Br)cc(CN2CCN(C/C=C/c3ccccc3)CC2)c1O | -3 | 60* | 1 | 35 | 0.4 | 0.6
CCN(c1cccc(C)c1)S(=O)(=O)c1ccc2c(c1)CCN2C(C)=O | 15 | 34 | -12 | 38 | 0.7 | 0.6
Cc1ccc(S(=O)(=O)c2c(C)cc(C)nc2Oc2cccc(C(F)(F)F)c2)cc1 | 6 | 59* | -4 | 46 | 0.4 | 0.5
CCOC(=O)Cn1c(C)c(Br)c(=O)c2cccc(C)c21 | -4 | -5 | 7 | -4 | 1.1 | 1
CN(C)CCCOC(=O)C1c2ccccc2Oc2ccccc21 | -24 | 74* | 24 | -23 | 0.3 | 1.2
O=[N+]([O-])c1cc(S(=O)(=O)Nc2cccc(C(F)(F)F)c2)ccc1-n1nnc2ccccc21 | -9 | 93* | 8 | 98* | 0.1 | 0
Cc1cc(NC(=O)Nc2cccc3ccccc23)no1 | · | 23 | · | -30 | 0.8 | 1.3
COc1ccccc1NC(=O)N(Cc1ccco1)Cc1cc2cc(C)cc(C)c2[nH]c1=O | -17 | 60* | 16 | 62* | 0.4 | 0.4
Cc1sc(NC(=O)C2CC=CCC2C(=O)O)c(C(=O)OC(C)C)c1C (stereo not drawn) | -20 | 2 | 18 | 54* | 1 | 0.5
NC(=O)C1CCN(c2nc(-c3ccccc3)nc3ccccc23)CC1 | -4 | 21 | 3 | 54* | 0.8 | 0.5
C=C(C)COc1ccc(-c2[nH]ncc2Oc2cccc(OC)c2)c(O)c1 | 3 | 93* | 0 | 100* | 0.1 | 0
O=C1C2ON(c3ccccc3)C(c3ccncc3)C2C(=O)N1c1ccc(N2CCOCC2)cc1 (stereo not drawn) | -7 | 26 | 8 | 45 | 0.7 | 0.6
Cn1c(SCCSc2nnc(-c3ccccc3)n2C)nnc1-c1ccccc1 | · | -2 | · | 0 | 1 | 1
O=c1nc(/C=C/c2cc([N+](=O)[O-])ccc2Cl)cc(C(F)(F)F)[nH]1 | -6 | -3 | 2 | 81* | 1 | 0.2
Cc1ccc(S(=O)(=O)CCC(=O)O)cc1C | -8 | · | 9 | · | · | ·
SMILES | sEH inhibitor | CYP2C19 inhib | sEH activator | CYP2C9 inh | CYP2C19 act | CYP2C9 activ
O=C(CCN1C(=O)COc2ccccc21)NCCCN1CCc2ccccc2C1 | -7 | 8 | 6 | 10 | 0.9 | 0.9
Cc1cc2ccccc2c(=O)n1CC(=O)Nc1ccc2c(c1)OCCO2 | 11 | 56* | -9 | 63* | 0.4 | 0.4
COC(=O)c1ccc(-n2nnnc2SCC(=O)N2CCCCC2)cc1 | · | 26 | · | 55* | 0.7 | 0.4
COC(=O)c1ccc(OC)c(CSc2nnc(COc3cccc(C)c3)o2)c1 | · | 96* | · | 90* | 0 | 0.1
CCn1c(SCC(=O)N2CCc3ccccc32)nnc1-c1c[nH]c2ccccc12 | 3 | 7 | -5 | 5 | 0.9 | 1
C=CCn1c(SCC(=O)Nc2ncc(Cc3ccc(Br)cc3)s2)nnc1-c1ccncc1 | 9 | 33 | -6 | -1 | 0.7 | 1
COc1ccc(NC(=O)CSc2nccn2-c2ccccc2)c(OC)c1 | · | 95* | · | 2 | 0 | 1
CCOC(=O)C1CCCN(C(=O)CN2CCN(Cc3ccc(Cl)cc3)C2=O)C1 (stereo not drawn) | -1 | 3 | 0 | 10 | 1 | 0.9
Cc1cc(C)n(-c2nc3c(c(=O)[nH]c(=O)n3C)n2CC(O)COc2ccccc2)n1 (stereo not drawn) | -2 | 25 | 1 | 14 | 0.8 | 0.9
COc1ccc(OC)c(NS(=O)(=O)c2cc(OC)ccc2OC)c1 | 2 | 96* | -3 | 59* | 0 | 0.4
Cc1ccccc1C(=O)OCCCN=C1NS(=O)(=O)c2ccccc21 | 2 | · | 3 | · | · | ·
CCOC(=O)c1cccc(NC(=O)CCS(=O)(=O)c2cccs2)c1 | · | 72* | · | 89* | 0.3 | 0.1
CC(/C=N/n1c(C2CCCCC2)n[nH]c1=S)=C\c1ccccc1 | 8 | 38 | -10 | 61* | 0.6 | 0.4
COCCCNC(=O)c1sc2ncnc(N3CCc4ccccc4C3)c2c1C | 8 | · | -6 | · | · | ·
O=C1c2ccccc2C(=O)N1Cc1nn2c(-c3ccc(Cl)cc3)nnc2s1 | · | 34 | · | -22 | 0.7 | 1.2
Cc1cc(C(=O)N2CCN(c3ccccc3)CC2)no1 | -3 | 30 | 5 | 10 | 0.7 | 0.9
Cc1[nH]nc2ncc(C(=O)c3cc(Cl)cc(Cl)c3O)cc12 | -3 | -3 | 4 | 32 | 1 | 0.7
CC(NC(=O)c1ccc(Cl)cc1)c1nnc(SCc2ccc([N+](=O)[O-])cc2)n1C (stereo not drawn) | 5 | 0 | -6 | 3 | 1 | 1
O=C(Nc1cccnc1)c1ccccc1Oc1ccccc1 | 5 | 64* | -2 | 55* | 0.4 | 0.5
CSc1cccc(NC(=O)CN(C2CCCCC2)S(C)(=O)=O)c1 | -4 | 59* | 4 | 71* | 0.4 | 0.3
COCc1nnc(SCC(=O)NCc2ccccc2)n1-c1ccccc1 | 6 | 44 | -2 | 14 | 0.6 | 0.9
O=C(CN1CCOCC1)NCCC12CC3CC(CC(C3)C1)C2 | 48 | 54* | -47 | 9 | 0.5 | 0.9
Cc1ccc(-c2nn3c(-c4ccco4)nnc3c3ccccc23)cc1S(=O)(=O)N1CCOCC1 | · | 6 | · | 17 | 0.9 | 0.8
O=C(NCCc1ccccc1)c1ccncc1 | -15 | 78* | 17 | 38 | 0.2 | 0.6
Cc1cc(-c2nnc(SCC(=O)N3C(C)CCCC3C)o2)no1 (stereo not drawn) | 8 | 56* | -9 | 30 | 0.4 | 0.7
c1ccc(-n2nnnc2NCCc2c[nH]c3ccccc23)cc1 | -3 | 98* | 6 | 81* | 0 | 0.2
